{"source": "PubChem BioAssay AID1259389", "about": "(Center for Chemical Genomics, University of Michigan, 2018)", "note": "Among all 100,000 compounds or so, about 620 (0.62%) were called active. The entries come from a sample that favours actives as a whole. Values without a mark were called inactive. How the source made its calls: active means z-score of 3 or more in at least 2 runs; inactive means the rest."}
{"test": "TAR RNA-Tat peptide displacers, HIV-1, primary screen, biochemical, FRET, FAM/TAMRA-labeled Tat (AID 1259389)", "settings": "HIV-1 TAR RNA, Tat peptide displacement FRET; stronger effect = higher value"}
{"smiles": "Cc1nn2c3cc(N4CCNCC4)ccc3nc2c2ccccc12", "z-score": "3.84 (active)"}
{"smiles": "CN1CC=C(c2noc(CCC(=O)Nc3ccc(Cl)cn3)n2)CC1", "z-score": 1.39}
{"smiles": "C=CCOc1ccc(C2SCC(=O)Nc3n[nH]c(C)c32)cc1", "note": "(stereo not given)", "z-score": 1.1}
{"smiles": "CCC(CC)n1[nH]c(=O)c2c1NC(=O)CSC2c1ccc(Br)cc1", "note": "(stereo not given)", "z-score": 0.25}
{"smiles": "CC(C)(C)[C@]1(O)C[C@@H]2OC(=O)C[C@@]23C(=O)O[C@@H]2OC(=O)[C@H](O)[C@]213", "z-score": 2.75}
{"smiles": "CCC1c2cccn2-c2ccccc2CN1C(=O)Nc1ccc(F)c(Cl)c1", "note": "(stereo not given)", "z-score": 1.12}
{"smiles": "CC(=O)N[C@H]1CN2CC[C@H](O)[C@@H]2[C@@H](O)[C@@H]1O", "z-score": 0.34}
{"smiles": "c1ccc2sc(N3CCNCC3)nc2c1", "z-score": -0.36}
{"smiles": "O=C(O)C1CSC(c2cccnc2)N1", "note": "(stereo not given)", "z-score": "3.48 (active)"}
{"smiles": "C#CCOc1ccc(C2SCC(=O)Nc3n[nH]c(C)c32)cc1OC", "note": "(stereo not given)", "z-score": 1.62}
